From PubChem BioAssay (NCI)
Compounds without any hit were thinned out: in the full panel of roughly 83,000, 20% have a hit.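 Growth was measured after 48 h exposure to one concentration of compound in 96-well plates. Values under 10 count as active.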 Values without a mark were called inactive. Active and inactive are the calls of the source.

How the values were obtained:
Experiment in all cases: NCI-60 one-dose screen, 48 h (100 = growth as untreated, 0 = no growth, -100 = all killed)
Conditions in all cases: 10 µM unless noted
NCI-H226 lung = test system: NCI-H226 lung
NCI-H322M lung = test system: NCI-H322M lung
HOP-62 NSCLC = test system: HOP-62 NSCLC
NCI-H460 lung = test system: NCI-H460 lung
HOP-92 NSCLC = test system: HOP-92 NSCLC
NCI-H522 lung = test system: NCI-H522 lung
A549/ATCC NSCLC = test system: A549/ATCC NSCLC
786-0 renal = test system: 786-0 renal
COLO 205 colon = test system: COLO 205 colon
DU-145 prostate = test system: DU-145 prostate
MALME-3M melanoma = test system: MALME-3M melanoma
MDA-MB-231 breast = test system: MDA-MB-231 breast
RXF 393 renal = test system: RXF 393 renal
SF-268 CNS = test system: SF-268 CNS
SF-295 CNS = test system: SF-295 CNS
SF-539 CNS = test system: SF-539 CNS
UACC-257 melanoma = test system: UACC-257 melanoma
M14 melanoma = test system: M14 melanoma
K-562 leukemia = test system: K-562 leukemia

Row | Structure (SMILES) | growth (NCI-H226 lung) | growth (NCI-H322M lung) | growth (HOP-62 NSCLC) | growth (NCI-H460 lung) | growth (HOP-92 NSCLC) | growth (NCI-H522 lung) | growth (A549/ATCC NSCLC) | growth (786-0 renal) | growth (COLO 205 colon) | growth (DU-145 prostate) | growth (MALME-3M melanoma) | growth (MDA-MB-231 breast) | growth (RXF 393 renal) | growth (SF-268 CNS) | growth (SF-295 CNS) | growth (SF-539 CNS) | growth (UACC-257 melanoma) | growth (M14 melanoma) | growth (K-562 leukemia)
1 | COc1ccc(SC2c3ccc(O)cc3Oc3nc(N)c(C#N)c(N)c32)cc1 (configuration not stated) | 117% | 79.2% | 64.4% | 79.3% | 112% | 86.3% | 84.6% | 81.6% | 115% | 93.1% | 99.3% | 101% | 122% | 57.3% | 76.8% | 52.1% | 106% | 105% | –
2 | Cc1cn(C2CC(N=[N+]=[N-])C(COP(=O)(O)OP(=O)(O)OP(=O)(O)O)O2)c(=O)[nH]c1=O (configuration not stated) | 115% | 102% | 94.1% | 82.4% | 50.9% | 92.9% | 146% | 95.2% | 119% | 114% | 87.9% | 118% | 127% | 103% | 80.7% | 114% | 108% | 57.7% | 83.5%
3 | O=C(Nc1ccccc1F)Nc1ccccc1Cl | 82.9% | 103% | 91.7% | 92.4% | 97.3% | 54.9% | 88.5% | 107% | 137% | 103% | 74% | 85.8% | – | 91% | 81.4% | 91% | 96.1% | 100% | 55.8%
4 | Nc1ccc(S(=O)(=O)Nc2cc(I)cc(I)c2)cc1 | 113% | 94.8% | – | 109% | 79.2% | 90.1% | 112% | 95.5% | 123% | 124% | 118% | 102% | 97.2% | 108% | 113% | 111% | 99.7% | 110% | 78.5%
5 | C[C@@H]1CC2C3C[C@H](F)C4=CC(=O)C=C[C@]4(C)[C@@]3(F)[C@@H](O)C[C@]2(C)[C@@]1(O)C(=O)CO (some centres not stated) | 70.5% | 94.6% | 101% | 96.2% | 80% | 91.9% | 68% | 109% | 99.3% | 80.8% | 84.7% | 95.1% | 120% | 88.8% | 116% | 83.2% | 88.4% | 93.5% | 107%
6 | O=C(O)c1ccc(-c2nn(-c3ccc(C(=O)O)cc3)cc2/C=N/Nc2c(F)c(F)cc(F)c2F)cc1 | 103% | 99.9% | 99% | 114% | 115% | 89.2% | 97.7% | 112% | 111% | 105% | 93.7% | 105% | 112% | 93.2% | 102% | 102% | 95.7% | 96.6% | 105%
7 | COc1cc(Nc2ncccc2C(=O)Nc2nc3ccc(F)cc3s2)cc(OC)c1OC | 57.2% | 90.8% | 40.9% | 74.1% | 45.1% | 50.6% | 65.6% | 22.9% | 118% | 90.4% | 78.8% | 71.4% | 139% | 90% | 15.6% | 92.9% | 86.4% | 19.1% | 97%
8 | COc1cccc(-c2nc3sccn3c2-c2ccnc(NCCNC(=O)Nc3cccc(C(F)(F)F)c3)n2)c1 | 94.9% | 81.3% | 98.9% | 45.1% | 92.4% | 47.7% | 44.4% | 65.6% | 57.6% | 79.8% | 85.1% | 43.7% | 6.3% (active) | 62.3% | 37.7% | 77.9% | 69.5% | 39.2% | 39.9%
9 | COc1ccc(-c2nn(-c3ccc(NC(=O)Nc4ccc(Cl)c(C(F)(F)F)c4)cc3)cc2-c2ccncc2)cc1Cl | 1.73% (active) | 32.7% | -0.289% (active) | -28.2% (active) | -22% (active) | – | 10.3% | -33.7% (active) | -74.5% (active) | 20.5% | 2.95% (active) | -52.1% (active) | -68.3% (active) | 19% | -25.9% (active) | -1.2% (active) | -5.92% (active) | -4.4% (active) | 10.3%
10 | COc1ccc(-c2ccc(NC(=O)Nc3cccc(C(F)(F)F)c3)c(C)n2)cc1 | 58.1% | 64.4% | 68% | 48.7% | 68.8% | – | 42.5% | 77.3% | 84.5% | 68.8% | 90.6% | 68.6% | 85.9% | 74.5% | 47.6% | 80.8% | 61.4% | 37.2% | 32.5%
11 | CC1CCc2cc(F)cc3c(=O)c(C(=O)O)cn1c23 (configuration not stated) | 103% | 116% | 106% | 105% | 91.9% | 110% | 104% | 87.1% | 104% | 110% | 99.9% | 82.8% | 108% | 105% | 97.6% | 107% | 101% | 97.6% | 92.6%
12 | CC(CN(C)C)CN1c2ccccc2CCc2ccccc21 (configuration not stated) | 100% | 77.1% | 96.4% | 103% | 38.9% | 80.2% | 94.4% | 64.3% | 46.1% | 106% | 88.8% | 85.9% | – | 93% | 87.5% | 90.5% | 105% | 52.3% | 65.4%
13 | N#CC(C#N)=C(C#N)c1c[nH]c2ccccc12 | 78.4% | 110% | 81.2% | 92.8% | 41.2% | 57.4% | 80.4% | 82.4% | 73.8% | 88% | 86.1% | 84.8% | 88.2% | 90.7% | 103% | 80.4% | 85.2% | 79.7% | 91.3%
14 | COc1ccc(CNc2nc3ccccc3c3c(=O)c4ccccc4sc23)cc1OC | 75.6% | 80.6% | 79.8% | 63.3% | 42.8% | 77.4% | 61.6% | 76.8% | 79.4% | 74% | 66.6% | 61.5% | 61% | 78.7% | 68.3% | 81% | 88.6% | 86.2% | 69.3%
15 | Cc1cc(NC(=O)c2cccc(C(F)(F)F)c2)ccc1-n1ccc2c(NC(=O)c3ccccc3)nccc21 | 112% | 77.4% | 87.4% | 116% | 123% | 85.6% | 86.8% | 102% | 113% | 112% | 99.7% | 94.9% | 118% | 103% | 102% | 95.9% | 101% | 96.8% | 91.2%
16 | O=C(Nc1ccc(-n2ccc3c(NC(=O)c4ccccc4)ncnc32)cc1)Nc1ccc(Cl)c(C(F)(F)F)c1 | 8.8% (active) | 36% | – | -62.2% (active) | -8.52% (active) | -58.9% (active) | -62.9% (active) | 37% | 17.4% | -22.7% (active) | 15% | 12% | -56.9% (active) | -15% (active) | -37.6% (active) | 13.5% | 7.73% (active) | 3.01% (active) | 0.237% (active)
17 | C#CC(=O)/C=C/CCCCCCC#CC(=O)CCC(=O)C#CCCCCCC/C=C/C(=O)C#C | 122% | 93.5% | 61.2% | 80% | -42.3% (active) | -78.6% (active) | 87.8% | -46.9% (active) | -0.795% (active) | 35.3% | -68.3% (active) | -6.98% (active) | -36.7% (active) | 22.5% | 71.7% | -34.5% (active) | 62.9% | -19.2% (active) | 0.258% (active)
18 | O=c1cc(Cl)[nH]c(=O)[nH]1 | 97.5% | 98.9% | 83.2% | 108% | 98.2% | 67.7% | 79.5% | 101% | 97.5% | 107% | 112% | 111% | 101% | 101% | 101% | 105% | 89.1% | 97.6% | 104%
19 | COc1ccc(/C(=C/c2cc(OC)c(OC)c(OC)c2)[N+](=O)[O-])cc1 | 3.77% (active) | 86.7% | 68.3% | 13% | -24.6% (active) | -37% (active) | 65.8% | -44.3% (active) | -51.5% (active) | 16.3% | -10.8% (active) | 9.98% (active) | -85.1% (active) | 17.6% | 103% | -11.3% (active) | 31.8% | 2.06% (active) | 3.58% (active)
20 | C=CC(=O)NC(=O)Nc1ccccc1Cl | 94.2% | 90.2% | 89.8% | 102% | 86.2% | 6.09% (active) | 75.4% | 74.3% | 88.9% | 48.4% | 83% | 72.4% | 88.7% | 96.7% | 101% | 72.3% | 71.9% | 70% | 41.2%
21 | O=C(Nc1ccc(-n2ccc3c(NC(=O)c4ccccc4)nccc32)cc1)c1ccc(Cl)c(C(F)(F)F)c1 | 69.9% | 66.1% | 53.9% | -67% (active) | 46.5% | -0.6% (active) | -29.9% (active) | 22.9% | 37.2% | 23.6% | 57.9% | 55.8% | 18.4% | 28.7% | 25.3% | 24.1% | 58.8% | 31.5% | -31.6% (active)
22 | Cc1ccc(-c2cc(-c3nnc(SCC(=O)c4ccccc4)o3)c3ccccc3n2)cc1 | 94.5% | 90.3% | 108% | 98.3% | 96.6% | 87.7% | 91.4% | 92.8% | 111% | 95.2% | 107% | 117% | – | 88.9% | 99.1% | 94.2% | 114% | 97.2% | 93.2%
23 | COc1cc([C@@H]2c3cc4c(cc3C(OC3O[C@@H]5COC(C)O[C@H]5[C@H](O)[C@H]3O)C3COC(=O)[C@@H]32)OCO4)cc(OC)c1O (some centres not stated) | 33.1% | 115% | -9.99% (active) | 7.32% (active) | 63.5% | 24.3% | 29.7% | -13.1% (active) | 60.6% | 15.9% | 40.2% | 78.3% | 28.9% | 23.9% | -10.4% (active) | -5.44% (active) | 51.2% | 4.19% (active) | 30.5%
24 | N#Cc1c(N)nc2c(c1N)C(c1ccc(Cl)cc1)C1=C(CCCC1=O)N2c1sc2c(c1C#N)CCCC2 (configuration not stated) | 89.2% | 83.5% | 80% | 97.3% | 62% | 84.3% | 90.1% | 80.1% | 96.2% | 99.7% | 90.7% | 75.4% | 60.6% | 89.5% | 101% | 96% | 92.6% | 90.3% | 74.2%
25 | O=C1OC(N(Cc2ccc(Cl)cc2)c2ccccc2)c2ccccc21 (configuration not stated) | 92.9% | 89.6% | 88.9% | 111% | 100% | 65.8% | 90.5% | 91% | 104% | 109% | 104% | 84.8% | 125% | 105% | 104% | 99.7% | 105% | 104% | 87%
